VACV Venus inh: inhibitors of vaccinia virus (Venus reporter); AID 720580; Potency, µM (top dose mostly 36.5 µM), inactives show at the top dose activity change, negative = inhibition, most hits filed as inhibitors; hit rate 0.46% among 330,000; Vaccinia virus Venus reporter expression, fluorescence; calls by dose curve; tested in A549 cells; further: on the % scale 0 is the no-effect control and ±100 the full control effect; nearly all actives have a fitted effect of over 30% in size
VACV mCherry inh: inhibitors of vaccinia virus infection (mCherry reporter signal); AID 720579; Potency, µM (titrated, usually from 36.5 µM), without a hit: at the top dose activity change, negative = inhibition, most hits filed as inhibitors; hit rate 0.63% among 310,000; Vaccinia virus mCherry reporter infection, fluorescence; calls by dose curve; tested in A549 cells; further: on the % scale 0 is the no-effect control and ±100 the full control effect; nearly all actives have a fitted effect of over 35% in size
NS1 inh: blocks influenza NS1 protein function; AID 2326; hit rate 0.4% among 270,000; Potency, µM (titrated, usually from 46.1 µM), for the others: at the highest dose activity, positive = more growth; calls by dose curve; further: actives are rising curves; nearly all actives have a fitted effect of over 50% in size
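Compounds were scored for reversing the slow growth caused by influenza A NS1 in S. cerevisiae, measured by optical density at 600 nm. Assay medium contained 2% galactose at pH 6.0; NS1-free yeast of the same strain were the positive control.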
Pf growth 48h: inhibits P. falciparum growth in the first generation, 48 h | P. falciparum luciferase growth in erythrocytes, 48 h | Potency, µM (doses to about 28.7 µM), without a hit: at the highest dose activity change, negative = inhibition, actives largely listed as inhibitors | hit rate 5.9% among 310,000; further: on the % scale 0 is the no-effect control and ±100 the full control effect
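Compounds are pin-transferred into medium, infected erythrocytes (2% hematocrit, 0.1% parasitemia final) are added, and plates sit one parasite generation at 37 C in 5% CO2. Detection reagent is then added and luminescence measured.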
HCV inh: inhibitors of hepatitis C virus infection. Huh7.5.1 HCVcc-Cre infection, luciferase reporter, 44 h. hit rate 3.4% among 340,000. Potency, µM (top dose mostly 41.8 µM), without a hit: at the highest dose activity change, negative = inhibition, actives largely listed as inhibitors. AID 651820; further: on the % scale 0 is the no-effect control and ±100 the full control effect
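Compounds are dispensed onto cells plated 4 h earlier at 1,000 per well, with HCVcc-Cre virus (about 0.5 moi) added next. Following 44 h of culture, luminescent signal is measured for 15 sec after 15 min with substrate at room temperature.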
Pf growth 96h: P. falciparum growth inhibition at 96 hour, primary screen for plastid delayed-death inhibitors | P. falciparum luciferase reporter growth, 96 h | Potency, µM (titrated, usually from 28.7 µM), inactives show top-dose activity change, negative = inhibition, hits mostly inhibitors | hit rate 6.9% among 320,000; further: on the % scale 0 is the no-effect control and ±100 the full control effect
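P. falciparum expressing integrated firefly luciferase grown in erythrocytes (2% hematocrit, 0.05% parasitemia final) with compounds for 96 hours at 37 C, 5% CO2. Growth inhibition read as loss of luminescence after adding luciferase detection reagent.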
Active calls of the source: *; i = inactive; u = inconclusive; x = not tested or not shown; [ ] = dose if it differs, or a comment. Most compounds without a hit are left out; they make up all but 11% or so of the library. Unless noted, the call rests on the fitted dose curve; in most records, active means well fitted inhibition curve with a large enough effect; inconclusive means small, poorly fitted or top-dose-only effect, or another doubt; inactive means no such curve, though single readings can be large or run the other way. Potency means the concentration at half of the fitted maximal effect.

SMILES | VACV Venus inh | VACV mCherry inh | NS1 inh | Pf growth 48h | HCV inh | Pf growth 96h
CCCCn1c(N)c(N(CCOC)C(=O)c2ccc(NC3CC3)c([N+](=O)[O-])c2)c(=O)[nH]c1=O | -15% | i | x | u | 16% | -16%
CC(NCc1ccncc1)C12CC3CC(CC(C3)C1)C2 (stereo not drawn) | -5% | -4% | 0% | u | 8% | -22%
COc1cccc(C2c3c(oc4ccc(Cl)cc4c3=O)C(=O)N2c2cc(C)on2)c1OC (stereo not drawn) | x | x | u | 9% | -13% | 8.3µM*
COc1cccc(/C(O)=C/c2nc3ccc(C(=O)NCCc4cccc(C)c4)cc3[nH]c2=O)c1 | -19% | -22% | 21% | 8.3µM* | u | -10%
Cc1ccc(S(=O)(=O)N2C[C@H]3n4c(=O)ccc(=O)n4C[C@H](OC(=O)Nc4cccs4)[C@@]3(O)C2)cc1 | -24% | u | x | x | x | x
Cc1ccc(-c2csc3ncn(Cc4ccc(C(=O)O)cc4)c(=O)c23)cc1C | x | x | 15% | -2% | 5% | 12µM*
COc1ccc(N(CC(=O)NCCSc2ccccn2)S(=O)(=O)c2ccccc2)cc1Cl | -19% | u | -14% | -38% | u | 38%
COc1ccc(OCC(=O)O/N=C(\N)c2ccc(OC)c(OC)c2)cc1 | -14% | i | -4% | -3% | u | u
CS(=O)(=O)c1ccc([C@@H](O)[C@@H](CF)NC(=O)C(Cl)Cl)cc1 | -8% | i | x | 12µM* | u | 3.3µM*
CN1CCN(C(=O)c2ccccc2NC(=O)CCN2C(=O)c3ccccc3C2=O)CC1 | -2% | 1% | -5% | 8% | 9% | x
CCOc1cc(/C=C2\CN(C)C/C(=C\c3ccc(O)c(OCC)c3)C2=O)ccc1O | u | u | 1% | 2%[0.00184 µM] | 22µM* | u
O=C(N/N=C/c1ccccn1)c1ccco1 | x | x | -15% | -11% | 15% | 47%
CC1C(c2ccccc2)OCCN1C (stereo not drawn) | -1% | i | x | x | 35% | x
Cc1ccccc1C(=O)N1CCC(C(=O)Nc2cccc(S(=O)(=O)N3CCCCC3)c2)CC1 | x | x | x | 15µM* | u | u
Cc1ccc(N=Cc2cc(Cl)cc(Cl)c2O)nc1 | -9% | -9% | -16% | u | u | u
COc1ccc(-c2n[nH]c(C)c2-c2cscn2)c(O)c1 | -10% | u | -1% | 16% | -14% | 0%
CC(C)[C@H]1CN=C2N(C[C@H](C)NC(=O)CCC3CCCCC3)[C@H](Cc3ccc(O)cc3)CN21 | -6% | -29% | -31% | 12µM* | 4% | 4.1µM*
CC(=O)OC1C[C@@]2(C)C(c3ccoc3)C[C@H]3O[C@@]32[C@@]2(C)C(=O)C(O)=C3C(C)(C)C(=O)C=C[C@]3(C)C12 (stereo partly drawn) | 8.9µM* | 7.1µM* | x | x | x | x
Cc1ccccc1CC(=O)Nc1ccc2c(C)cc(=O)oc2c1 | -9% | i | 16% | 45% | -3% | u
O=[N+]([O-])c1cc([N+](=O)[O-])c(Oc2cccnc2Br)cc1NN1CCCCC1 | u | 13µM* | -20% | 20% | -5% | u
COc1cc(NC(=O)c2nccnc2N)cc(C(=O)Nc2cccc(C(F)(F)F)c2)c1 | u | -16% | 3% | u | -18% | u
CC1(C)Cc2c(cnn2-c2cccc(F)c2)C(NC(=O)c2csnn2)C1 (stereo not drawn) | -12% | -9% | -43% | 39% | -20% | 6.6µM*
CCOC(=O)C1=C(COC(=O)C(CC)c2ccccc2)NC(=O)NC1C (stereo not drawn) | x | x | x | 3% | 2% | 11%
CCCCOCC(O)CN1CCN(C(C)=O)CC1 (stereo not drawn) | -8% | i | 4% | 23% | 15% | 8.3µM*
Cc1ccc(C)c(CN2C(=O)c3ccccc3S(=O)c3ccc(C(=O)N4CCN(c5ccccn5)CC4)cc32)c1 (stereo not drawn) | -4% | u | x | 12µM* | 11µM* | u
SMILES | VACV Venus inh | VACV mCherry inh | NS1 inh | Pf growth 48h | HCV inh | Pf growth 96h
c1cncc(CNc2nc(-c3cccnc3)nc3ccccc23)c1 | -17% | i | -3% | u | 22µM* | u
O=C(COc1ccccc1)NCC1CCCO1 (stereo not drawn) | -16% | -19% | -15% | 33% | 7% | 33%
S=C(NC1CCCCC1)N1CCN(C/C=C/c2ccccc2)CC1 | -20% | -26% | -13% | u | 8.9µM* | 10%
CCOC(=O)N1CCC(N2Cc3cccc(C(=O)N4CCN(c5cccc(C)c5C)CC4)c3C2=O)CC1 | -22% | -5% | x | 10µM* | -37% | u
O=C(NCc1cnc2ccccn12)C1CCC(=O)N(Cc2cccc(F)c2)C1 (stereo not drawn) | -4% | -5% | 2% | 7% | -13% | u
Cc1cccc(C(=O)Oc2c(Br)cc(Br)cc2/C=N/NC(=O)c2ccncc2)c1 | 7% | -11% | 2% | 10% | 0% | 19%
Nc1nc(NCCN2CCOCC2)nc(NCc2ccccc2)c1[N+](=O)[O-] | x | x | 0% | 6.6µM* | u | 8.3µM*
COc1ccc(CNC(=O)CN2CCN(S(=O)(=O)c3cc(Br)ccc3Br)CC2)cc1OC | -26% | -8% | x | 10µM* | -7% | u
CCCC(=O)NCc1ccc2c(c1)cc(C)n2C | x | x | u | -23% | 8% | 244%
Cc1nn(C)c(C)c1NC(=O)CCCSc1nc(-c2ccco2)cc(C(F)(F)F)n1 | u | x | 1% | u | 2.2µM* | u
Cc1cccc(NC(=O)c2oc3ccc(S(=O)(=O)N4CCOCC4)cc3c2C)c1C | x | x | u | 4.7µM* | 10µM* | -23%
Cn1ccnc1SCC(=O)Nc1ccc(Oc2ccccc2)cc1 | -29% | x | -46% | 25% | 6% | 66%
CCCCc1ccc(NC(=O)c2ccc(N(C)S(C)(=O)=O)cc2)cc1 | -23% | -10% | 2% | 4% | u | -2%
CCc1noc(C)c1C(=O)OCC(=O)N1CCc2ccccc21 | x | x | x | 12% | 38% | 31%
COc1ccc(C(C(=O)NC2CCCCC2)N(C(=O)CCCC(=O)Nc2ccccn2)c2ccc3c(c2)OCCO3)cc1 (stereo not drawn) | -8% | -12% | u | u | -1% | 9.3µM*
Cc1ccc(CN2CCN(CC(=O)N3CCc4ccccc4C3)C2=O)cc1 | x | x | -1% | -6% | x | 17µM*
Cc1nn(S(=O)(=O)c2cccs2)c(C)c1Sc1ccc([N+](=O)[O-])cc1 | u | u | 9% | u | 10µM* | u
CC(=O)Nc1cccc(C(=O)OCC(=O)NCc2ccc(F)cc2)c1 | -11% | -7% | x | 13µM* | -16% | 33%
CC(C)(C)C(=O)N1CCN(c2ncccc2C(F)(F)F)CC1 | x | x | -4% | u | 9% | 0%
Cc1ccc(CNCC(O)(c2ccccc2)c2ccc(Cl)cc2)cc1 (stereo not drawn) | -22% | -5% | x | 0.83µM* | u | 1.7µM*
Nc1nc2cc(S(=O)(=O)NC3=NCCCCC3)ccc2s1 | x | x | 12% | u | -3% | u
COC(=O)CCSCC(=O)Nc1ccc(C)c(S(=O)(=O)N2CCCCC2)c1 | x | x | -10% | -26% | 1% | 4%
